PubChem BioAssay (NCI)
About 83,000 compounds went through this panel and 20% of them were active in at least one assay; those are over-represented in the sample as a whole.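 Each cell line was grown in a 96-well plate and treated with one concentration of compound for 48 hours. Values below 10 were considered active.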 A number with no mark means an inactive call. Active and inactive are the calls of the source.

Assays:
Assay in all cases: NCI-60 one-dose screen, 48 h (100 = growth as untreated, 0 = no growth, -100 = all killed)
Conditions in all cases: 10 µM
HT29 colon = tested on: HT29 colon
SNB-75 CNS = tested on: SNB-75 CNS
SNB-19 CNS = tested on: SNB-19 CNS
U251 CNS = tested on: U251 CNS
PC-3 prostate = tested on: PC-3 prostate
SK-MEL-5 melanoma = tested on: SK-MEL-5 melanoma
UACC-62 melanoma = tested on: UACC-62 melanoma
LOX IMVI melanoma = tested on: LOX IMVI melanoma
SK-MEL-28 melanoma = tested on: SK-MEL-28 melanoma
SK-MEL-2 melanoma = tested on: SK-MEL-2 melanoma

| Compound | growth (HT29 colon) | growth (SNB-75 CNS) | growth (SNB-19 CNS) | growth (U251 CNS) | growth (PC-3 prostate) | growth (SK-MEL-5 melanoma) | growth (UACC-62 melanoma) | growth (LOX IMVI melanoma) | growth (SK-MEL-28 melanoma) | growth (SK-MEL-2 melanoma) |
| --- | --- | --- | --- | --- | --- | --- | --- | --- | --- | --- |
| COc1ccc(/C=C/C(=O)Nc2ccc(-c3nc4ccc(OC)cc4s3)cc2)cc1 | 110% | 102% | 105% | 109% | 101% | 104% | 108% | 92.3% | 111% | 105% |
| CC12O[C@H](C[C@@H](O)[C@H]1O)n1c3ccccc3c3c4c(c5c6ccccc6n2c5c31)C(=O)N(CCCN)C4=O | 11.3% | 49.8% | 26.9% | 14.8% | 34% | 40.6% | 47.8% | 1.96% (active) | 92.1% | 50.3% |
| NC(=O)c1ccc(-c2cccc3c(=O)nc(N4CCOCC4)oc23)cc1 | 101% | 74.5% | 99.1% | 97.7% | 89.9% | 97.8% | 92.3% | 91.1% | 103% | 102% |
| CCN(CC)Cc1cc(Nc2ccnc3cc(Cl)ccc23)ccc1OC | 33.7% | 86.8% | 94.1% | 82% | 66.7% | 91.6% | 104% | 47.7% | 108% | 116% |
| CC/C(=C(/c1ccc(OCCN(C)C)cc1)c1ccc(OC(=O)CCC(=O)c2c(C)[nH]c(/C=C3\N=C(c4ccc[nH]4)C=C3OC)c2C)cc1)c1ccccc1 | 6.7% (active) | 28.3% | 72.7% | 12.5% | 19.3% | 2.36% (active) | -13.8% (active) | -45% (active) | 62.1% | -11.4% (active) |
| O=C1/C(=C\c2ccc(F)cc2)CN(C(=O)c2ccc([N+](=O)[O-])cc2)C/C1=C\c1ccc(F)cc1 | -56.9% (active) | 56.7% | 67.5% | 9.03% (active) | 28.6% | 45.7% | 40.3% | -53.3% (active) | 65.1% | 74.5% |
| CN(C)c1ccc(N=C2C=CC(=O)c3ccccc32)cc1 | 61.4% | 84.7% | 70.7% | 87.5% | 65.2% | -56.1% (active) | 22.5% | 40.9% | 73.6% | 64.9% |
| COc1cc(-c2cc(/C=C3\C(=O)Nc4ccccc43)[nH]n2)cc(OC)c1OC | 55.7% | 44.5% | 65.8% | 56.1% | 19% | -57% (active) | -11.1% (active) | 38.6% | 59.8% | 27.5% |
| CCCCCCCCCCCC[n+]1ccc(C(N)=O)cc1 | 5.01% (active) | -4.25% (active) | 18.6% | -3.1% (active) | -18.2% (active) | -6.99% (active) | 29% | 25.6% | 57.8% | 30.9% |
| O=C(Nc1ccc(Cl)c([N+](=O)[O-])c1)Nc1nc2ccccc2s1 | 87.3% | 94.2% | 84.2% | 84% | 49.9% | 74.3% | 70% | 91.4% | 98.8% | 102% |
| O=C1/C(=C\c2ccc(Cl)cc2)CN(C(=S)Nc2ccccc2)C/C1=C\c1ccc(Cl)cc1 | -77% (active) | -36.3% (active) | -72.9% (active) | -97.7% (active) | -55.6% (active) | -73% (active) | -70.4% (active) | -80.1% (active) | -60.3% (active) | -28.4% (active) |
| CCC(=O)N1C/C(=C/c2ccc(Cl)cc2)C(=O)/C(=C/c2ccc(Cl)cc2)C1 | -72.8% (active) | 20% | -19.3% (active) | -80.1% (active) | -44.1% (active) | -64.1% (active) | -74.8% (active) | -85.7% (active) | -74.2% (active) | -21.5% (active) |
| O=C(N/N=C/c1ccccc1O)C(O)(c1ccccc1)c1ccccc1 | 49.7% | 68.8% | 66% | 45.9% | 55.5% | 62.1% | 51.9% | 25.7% | 69.7% | 107% |
| COc1cc(CNc2ccccc2C(=O)N2CCN(C(=O)c3cc(-c4cc(OC)c(OC)c(OC)c4)n4nc(-c5ccccc5)cc4n3)CC2)cc(OC)c1OC | 12.9% | 33.5% | 64.1% | 35.2% | 26.9% | 16.5% | 27% | 35.7% | 53% | -0.722% (active) |
| C#Cc1ccc(-n2c(/C=C/c3ccc(O)c(OC)c3)nc3ncccc3c2=O)cc1 | 112% | 55.9% | 96.2% | 94.1% | 81.2% | 94.2% | 104% | 93.5% | 97.9% | 85.7% |
| O=C(Nc1cccc(Cl)c1)Nc1nccs1 | 94.4% | 91.6% | 83.4% | 94.1% | 94.5% | 89.7% | 79.8% | 94.1% | 103% | 97.2% |
| C#Cc1ccc(-n2c(/C=C/c3ccc4ccccc4n3)nc3ncccc3c2=O)cc1 | -61.4% (active) | -59.2% (active) | -0.995% (active) | -57.6% (active) | -28.6% (active) | -98.2% (active) | -65.3% (active) | -50.8% (active) | -52.8% (active) | -67% (active) |
| Nc1cc2c(cc1Cl)-c1ccc([N+](=O)[O-])cc1/C2=N\O | 82.5% | 66.6% | 93.6% | 67.7% | 52% | 82.5% | 78% | 53.8% | 109% | 106% |
| COc1ccccc1CNCCCN1C(=O)c2ccc3c4c(ccc(c24)C1=O)C(=O)N(CCCN)C3=O | -51.1% (active) | 39.3% | -5.76% (active) | -46.6% (active) | -8.32% (active) | -97.5% (active) | -90.2% (active) | -61% (active) | 5.1% (active) | -57.3% (active) |
| COc1ccc(-c2nc3sccn3c2-c2nc3c([nH]2)C(=O)c2ccccc2C3=O)cc1 | 96.2% | 81.7% | 96.4% | 87.1% | 73.7% | 89% | 82.2% | 90.7% | 89.6% | 101% |
| CC(=O)N1N=C(c2ccc(Cl)cc2)CC1c1sc(Cl)nc1Cl (stereo not given) | 64.2% | 84.3% | 66.9% | 71.2% | 72.8% | 89.5% | 83.3% | 88.4% | 94.7% | 84.9% |
| COc1ccc(OC)c(/C=C/c2nc(SCc3ccccc3)n(-c3ccc(Cl)cc3)n2)c1 | 63.1% | 59.6% | 61.4% | 38.7% | 35.6% | 45.2% | 33.9% | 32.4% | 71.5% | 69.2% |
| COc1ccc(-n2c(SCc3cc(OC)c(OC)c(OC)c3)nc3ccc(C)cc3c2=O)cc1 | 21.9% | 44.4% | 83.7% | 69.1% | 75% | 54.9% | 56.7% | 63% | 74% | 64.8% |
| Nc1c(C(=O)Nc2cccc(F)c2)sc2nc3c(cc12)C(=O)CCC3 | 16.7% | 24.9% | 48.9% | 32.1% | 20.7% | 43.2% | 43.4% | 46.5% | 49.7% | 43.3% |
